# Laboratory results from ChEMBL document CHEMBL4513146, “CO-ADD screening of Karazin Kharkiv National University (Ukraine) compounds”.
# Entries with a potency or affinity are not part of this list.
# Tests used:
# Klebsiella pneumoniae = conditions: Concentration 32 ug.mL-1;; ASSAY_TEST Inhibition of Bacterial Growth; detection method Absorption (OD600); MEDIA CAMHB; plate type 384well; NBS; CORNING #3640; time 18 hr
# Candida albicans = conditions: Concentration 32 ug.mL-1; ASSAY_TEST Inhibition of Fungal Growth; detection method Absorption (OD530)
# Cryptococcus neoformans = conditions: Concentration 32 ug.mL-1; ASSAY_TEST Inhibition of Fungal Growth; detection method Resazurin; Absorption (OD600-OD570); plate type 384well; NBS; CORNING #3640
Structure (SMILES),Inhibition (Klebsiella pneumoniae) [%],Inhibition (Candida albicans) [%],Inhibition (Cryptococcus neoformans) [%]
O=C(Cn1nc2ccc(SCc3ccc(Cl)cc3)nn2c1=O)NCc1ccccc1,6.87,25.95,-17.55
CCCCn1c(=O)c2sccc2n2c(CCC(=O)NC(C)C34CC5CC(CC(C5)C3)C4)nnc12 (stereo not given),12.08,-2.51,-27.66
O=C(Cn1nc2c3cc(-c4ccc(Cl)cc4)nn3ccn2c1=O)Nc1ccc2c(c1)OCO2,13.7,-0.02,-18.97
Cc1ccc(-c2ccc3nn(Cc4nc(-c5ccc(Cl)cc5)no4)c(=O)n3n2)cc1C,7.1,1.35,-12.88
Cc1cccc(-c2nc(CSc3nc4ccccc4n4c(C(C)C)nnc34)c(C)o2)c1,12.8,8.07,-24.07
CCc1ccccc1Sc1nccn2c(=O)n(CC(=O)Nc3ccc(C)cc3)nc12,-4.69,39.33,-9.26
Cc1cccc(NC(=O)CSc2nnc3c4cc(-c5ccccc5)nn4ccn23)c1C,7.23,5.25,-12.53
O=C(Cn1nc2c(N3CCOCC3)nccn2c1=O)NCc1cccs1,15.07,2.44,-8.25
Cc1cc(C)cc(Oc2nccn3c(=O)n(CC(=O)Nc4cccc(Cl)c4)nc23)c1,0.09,0.52,-3.38
COc1ccc(C(=O)CSc2nnc3c(=O)n(-c4ccc(Br)cc4)ccn23)cc1,6.12,4.09,-7.3
